# Reference: the supplement of paper PMC4466140
# Key:
# Assay in all cases: SPOT peptide array binding signal intensity (averaged, normalized) (arbitrary units (background-subtracted, floor 0; scale differs between SH3 domains)); higher = stronger binding of the SH3 domain to the peptide
# AgAbp1 = molecular target: AgAbp1
# Procedure, shortened: (§1)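 Four yeast species supplied the SH3 domains, which were expressed as GST fusions in E. coli BL21(DE3) and purified on glutathione Sepharose. Incubation with cellulose membranes carrying synthetic 15-mer peptides, cysteines exchanged for serines, ran overnight at 4°C at 10 μg/ml in TBS-based blocking buffer. Binding signal is reported as normalized, background-subtracted spot intensity averaged over replicates, in arbitrary units not shared between domains.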
# AgBbc1 = molecular target: AgBbc1
# Procedure, shortened: as §1
# AgBem1-D1 = molecular target: AgBem1-D1
# Procedure, shortened: as §1
# AgBzz1-D1 = molecular target: AgBzz1-D1
# Procedure, shortened: as §1
# AgBzz1-D2 = molecular target: AgBzz1-D2
# Procedure, shortened: as §1
# AgCyk3 = molecular target: AgCyk3
# Procedure, shortened: as §1
# AgFus1 = molecular target: AgFus1
# Procedure, shortened: as §1
# AgHof1 = molecular target: AgHof1
# Procedure, shortened: as §1
# AgHse1 = molecular target: AgHse1
# Procedure, shortened: as §1
# AgLsb1 = molecular target: AgLsb1
# Procedure, shortened: as §1
# AgLsb4 = molecular target: AgLsb4
# Procedure, shortened: as §1
# AgMyo5 = molecular target: AgMyo5
# Procedure, shortened: as §1
# AgNbp2 = molecular target: AgNbp2
# Procedure, shortened: as §1
# AgRvs167 = molecular target: AgRvs167
# Procedure, shortened: as §1
# AgSho1 = molecular target: AgSho1
# Procedure, shortened: as §1
# AgSla1-D1-D2 = molecular target: AgSla1-D1-D2
# Procedure, shortened: as §1
# AgSla1-D3 = molecular target: AgSla1-D3
# Procedure, shortened: as §1
# CaAbp1-D1 = molecular target: CaAbp1-D1
# Procedure, shortened: as §1
# CaAbp1-D2 = molecular target: CaAbp1-D2
# Procedure, shortened: as §1
# CaBbc1 = molecular target: CaBbc1
# Procedure, shortened: as §1
# CaBem1-D1 = molecular target: CaBem1-D1
# Procedure, shortened: as §1
# CaBzz1-D1 = molecular target: CaBzz1-D1
# Procedure, shortened: as §1
# CaBzz1-D2 = molecular target: CaBzz1-D2
# Procedure, shortened: as §1
# CaCyk3 = molecular target: CaCyk3
# Procedure, shortened: as §1
# CaFus1 = molecular target: CaFus1
# Procedure, shortened: as §1
# CaHof1 = molecular target: CaHof1
# Procedure, shortened: as §1
# CaHse1 = molecular target: CaHse1
# Procedure, shortened: as §1
# CaLsb1 = molecular target: CaLsb1
# Procedure, shortened: as §1
# CaLsb4 = molecular target: CaLsb4
# Procedure, shortened: as §1
# CaMyo5 = molecular target: CaMyo5
# Procedure, shortened: as §1
# CaNbp2 = molecular target: CaNbp2
# Procedure, shortened: as §1
# CaRvs167 = molecular target: CaRvs167
# Procedure, shortened: as §1
# CaRvs167-3 = molecular target: CaRvs167-3
# Procedure, shortened: as §1
# CaSho1 = molecular target: CaSho1
# Procedure, shortened: as §1
# CaSla1-D1-D2 = molecular target: CaSla1-D1-D2
# Procedure, shortened: as §1
# CaSla1-D3 = molecular target: CaSla1-D3
# Procedure, shortened: as §1
# ScAbp1 = molecular target: ScAbp1
# Procedure, shortened: as §1
# ScBbc1 = molecular target: ScBbc1
# Procedure, shortened: as §1
# ScBem1-D1 = molecular target: ScBem1-D1
# Procedure, shortened: as §1
# ScBzz1-D1 = molecular target: ScBzz1-D1
# Procedure, shortened: as §1
# ScBzz1-D2 = molecular target: ScBzz1-D2
# Procedure, shortened: as §1
# ScCyk3 = molecular target: ScCyk3
# Procedure, shortened: as §1
# ScFus1 = molecular target: ScFus1
# Procedure, shortened: as §1
# ScHof1 = molecular target: ScHof1
# Procedure, shortened: as §1
# ScHse1 = molecular target: ScHse1
# Procedure, shortened: as §1
# ScLsb1 = molecular target: ScLsb1
# Procedure, shortened: as §1
# ScLsb2 = molecular target: ScLsb2
# Procedure, shortened: as §1
# ScLsb3 = molecular target: ScLsb3
# Procedure, shortened: as §1
# ScLsb4 = molecular target: ScLsb4
# Procedure, shortened: as §1
# ScMyo3 = molecular target: ScMyo3
# Procedure, shortened: as §1
# ScMyo5 = molecular target: ScMyo5
# Procedure, shortened: as §1
# ScNbp2 = molecular target: ScNbp2
# Procedure, shortened: as §1
# ScPex13 = molecular target: ScPex13
# Procedure, shortened: as §1
# ScRvs167 = molecular target: ScRvs167
# Procedure, shortened: as §1
# ScSho1 = molecular target: ScSho1
# Procedure, shortened: as §1
# ScSla1-D1-D2 = molecular target: ScSla1-D1-D2
# Procedure, shortened: as §1
# ScSla1-D3 = molecular target: ScSla1-D3
# Procedure, shortened: as §1
# SpAbp1-D1 = molecular target: SpAbp1-D1
# Procedure, shortened: as §1
# SpBbc1 = molecular target: SpBbc1
# Procedure, shortened: as §1
# SpBzz1-D1 = molecular target: SpBzz1-D1
# Procedure, shortened: as §1
# SpBzz1-D2 = molecular target: SpBzz1-D2
# Procedure, shortened: as §1
# SpCyk3 = molecular target: SpCyk3
# Procedure, shortened: as §1
# SpHof1 = molecular target: SpHof1
# Procedure, shortened: as §1
# SpHof1-2 = molecular target: SpHof1-2
# Procedure, shortened: as §1
# SpHof1-3 = molecular target: SpHof1-3
# Procedure, shortened: as §1
# SpHse1 = molecular target: SpHse1
# Procedure, shortened: as §1
# SpLsb1 = molecular target: SpLsb1
# Procedure, shortened: as §1
# SpLsb4 = molecular target: SpLsb4
# Procedure, shortened: as §1
# SpMyo1 = molecular target: SpMyo1
# Procedure, shortened: as §1
# SpNbp2 = molecular target: SpNbp2
# Procedure, shortened: as §1
# SpPex13 = molecular target: SpPex13
# Procedure, shortened: as §1
# SpRvs167 = molecular target: SpRvs167
# Procedure, shortened: as §1
# SpSla1-D1-D2 = molecular target: SpSla1-D1-D2
# Procedure, shortened: as §1
# SpSla1-D3 = molecular target: SpSla1-D3
# Procedure, shortened: as §1
binder,measurement,setting,value
FVLRYYILIPHEQWD,SPOT peptide array binding signal intensity,AgAbp1,6
same,SPOT peptide array binding signal intensity,AgBbc1,≤ 0
same,SPOT peptide array binding signal intensity,AgBem1-D1,190
same,SPOT peptide array binding signal intensity,AgBzz1-D1,≤ 0
same,SPOT peptide array binding signal intensity,AgBzz1-D2,5.5
same,SPOT peptide array binding signal intensity,AgCyk3,13.5
same,SPOT peptide array binding signal intensity,AgFus1,1800
same,SPOT peptide array binding signal intensity,AgHof1,5
same,SPOT peptide array binding signal intensity,AgHse1,1200
same,SPOT peptide array binding signal intensity,AgLsb1,3
same,SPOT peptide array binding signal intensity,AgLsb4,334
same,SPOT peptide array binding signal intensity,AgMyo5,1
same,SPOT peptide array binding signal intensity,AgNbp2,82.5
same,SPOT peptide array binding signal intensity,AgRvs167,2.5
same,SPOT peptide array binding signal intensity,AgSho1,218
same,SPOT peptide array binding signal intensity,AgSla1-D1-D2,14.5
same,SPOT peptide array binding signal intensity,AgSla1-D3,2.75
same,SPOT peptide array binding signal intensity,CaAbp1-D1,30.5
same,SPOT peptide array binding signal intensity,CaAbp1-D2,78.5
same,SPOT peptide array binding signal intensity,CaBbc1,0.25
same,SPOT peptide array binding signal intensity,CaBem1-D1,≤ 0
same,SPOT peptide array binding signal intensity,CaBzz1-D1,63
same,SPOT peptide array binding signal intensity,CaBzz1-D2,36.8
same,SPOT peptide array binding signal intensity,CaCyk3,5
same,SPOT peptide array binding signal intensity,CaFus1,3930
same,SPOT peptide array binding signal intensity,CaHof1,0.75
same,SPOT peptide array binding signal intensity,CaHse1,174
same,SPOT peptide array binding signal intensity,CaLsb1,6.5
same,SPOT peptide array binding signal intensity,CaLsb4,31.5
same,SPOT peptide array binding signal intensity,CaMyo5,31.5
same,SPOT peptide array binding signal intensity,CaNbp2,595
same,SPOT peptide array binding signal intensity,CaRvs167,216
same,SPOT peptide array binding signal intensity,CaRvs167-3,119
same,SPOT peptide array binding signal intensity,CaSho1,666
same,SPOT peptide array binding signal intensity,CaSla1-D1-D2,≤ 0
same,SPOT peptide array binding signal intensity,CaSla1-D3,163
same,SPOT peptide array binding signal intensity,ScAbp1,≤ 0
same,SPOT peptide array binding signal intensity,ScBbc1,≤ 0
same,SPOT peptide array binding signal intensity,ScBem1-D1,14.5
same,SPOT peptide array binding signal intensity,ScBzz1-D1,14
same,SPOT peptide array binding signal intensity,ScBzz1-D2,28
same,SPOT peptide array binding signal intensity,ScCyk3,35
same,SPOT peptide array binding signal intensity,ScFus1,1310
same,SPOT peptide array binding signal intensity,ScHof1,≤ 0
same,SPOT peptide array binding signal intensity,ScHse1,1060
same,SPOT peptide array binding signal intensity,ScLsb1,≤ 0
same,SPOT peptide array binding signal intensity,ScLsb2,1.5
same,SPOT peptide array binding signal intensity,ScLsb3,67
same,SPOT peptide array binding signal intensity,ScLsb4,5
same,SPOT peptide array binding signal intensity,ScMyo3,1.5
same,SPOT peptide array binding signal intensity,ScMyo5,3
same,SPOT peptide array binding signal intensity,ScNbp2,187
same,SPOT peptide array binding signal intensity,ScPex13,7.5
same,SPOT peptide array binding signal intensity,ScRvs167,9.83
same,SPOT peptide array binding signal intensity,ScSho1,1100
same,SPOT peptide array binding signal intensity,ScSla1-D1-D2,7.5
same,SPOT peptide array binding signal intensity,ScSla1-D3,51
same,SPOT peptide array binding signal intensity,SpAbp1-D1,59.5
same,SPOT peptide array binding signal intensity,SpBbc1,2
same,SPOT peptide array binding signal intensity,SpBzz1-D1,20.5
same,SPOT peptide array binding signal intensity,SpBzz1-D2,3.25
same,SPOT peptide array binding signal intensity,SpCyk3,27.5
same,SPOT peptide array binding signal intensity,SpHof1,79.5
same,SPOT peptide array binding signal intensity,SpHof1-2,32.5
same,SPOT peptide array binding signal intensity,SpHof1-3,554
same,SPOT peptide array binding signal intensity,SpHse1,954
same,SPOT peptide array binding signal intensity,SpLsb1,2.5
same,SPOT peptide array binding signal intensity,SpLsb4,11.5
same,SPOT peptide array binding signal intensity,SpMyo1,13.2
same,SPOT peptide array binding signal intensity,SpNbp2,574
same,SPOT peptide array binding signal intensity,SpPex13,47.5
same,SPOT peptide array binding signal intensity,SpRvs167,10.7
same,SPOT peptide array binding signal intensity,SpSla1-D1-D2,1
same,SPOT peptide array binding signal intensity,SpSla1-D3,9.5
